According to PubChem BioAssay (NCATS):
Where “and” joins values, the source holds several entries; their conditions need not be identical. Equal entries are not always repeated. Inconclusive results are not listed. Calls of active or inactive are those of the source. Unless noted, calls come from the whole dose curve; as a rule, active = well fitted curve in the direction sought with a large enough effect; inconclusive = small, poorly fitted or top-dose-only effect, or another doubt; inactive = no such curve, though single readings can be large; an effect the other way counts as inactive or inconclusive.

What was measured:
[1] = Cell Viability - HUV-EC-C (AID 542);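 note: cells exposed to compound for 40 hours; % is set by controls: 0 for no effect and ±100 for the full control effect; nearly all actives have a fitted effect of over 35% in size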
Method in brief: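 Concentration-dependent ATP loss in HUV-EC-C cells is the measure. Exposure lasts 40 hr at 37 °C; luminescence follows CellTiter-Glo addition, and Hill fits give AC50.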

[2] = Cell Viability - SH-SY5Y (AID 544); conditions: SH-SY5Y neuroblastoma cell viability; viability change, negative = cytotoxic: at 92.2 µM (top of the series);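 note: cells exposed to compound for 40 hours; 0% = DMSO alone and -100% = 100 µM tamoxifen; nearly all actives have a fitted effect of over 55% in size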
Method in brief: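 Quantitative HTS in SH-SY5Y neuroblastoma cells, 40 hr treatment at 37 °C, ATP content by luciferase luminescence; AC50 from Hill fits.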

[3] = Cell Viability - Renal Proximal Tubule (AID 545);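 note: cells exposed to compound for 40 hours; 0% = DMSO only and -100% = 100 µM tamoxifen; nearly all actives have a fitted effect of over 40% in size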
Method in brief: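 Primary rat renal proximal tubule cells (1000/well) were treated with compounds for 40 hr at 37 °C in complete medium. Intracellular ATP was measured by CellTiter-Glo luminescence, and AC50 values came from Hill-equation fits of concentration-response data.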

[4] = Cell Viability - LYMP1-003 - Assay at 40 hr (AID 964); note: % is set by controls: 0 for no effect and ±100 for the full control effect; nearly all actives have a fitted effect of over 60% in size
Method in brief: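 Acute toxicity is scored as a concentration-dependent loss of intracellular ATP in LYMP1-003 cells (2500/well, complete medium) after 40 hr at 37 C, measured by CellTiter-Glo luminescence; AC50 values derive from standard Hill modelling.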

[5] = Cell Viability - LYMP2-011 (AID 969);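 note: cells exposed to compound for 24 hours; 0% = DMSO only and full inhibition = 92 µM tetraoctylammonium bromide; nearly all actives have a fitted effect of over 60% in size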
Method in brief: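 Cells seeded at 2500 per well rest 5 hr before compound addition, then incubate 24 hr at 37 C. CellTiter-Glo reagent is added for 30 min at room temperature before luminescence detection.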

[6] = Cell Viability - LYMP2-002 (AID 977);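 note: compound exposure lasted 24 h at 37 °C; plate controls were DMSO only for no effect and 92 µM tetraoctylammonium bromide for full effect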
Method in brief: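 In this qHTS viability screen, 2500 human lymphoblastoid cells per well receive compound for 24 hr at 37 C, and luciferase-based ATP luminescence gives the viability signal. Tetraoctylammonium bromide serves as positive control.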

[7] = Cell Viability - LYMP2-010 (AID 981);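 note: cells exposed to compound for 24 hours at 37 °C; % is set by controls: 0 for no effect and ±100 for the full control effect; nearly all actives have a fitted effect of over 55% in size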
Method in brief: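 This 24 hr viability screen uses LYMP2-010 lymphoblastoid cells, quantifies ATP via luciferase luminescence, and derives AC50 from Hill fits of qHTS concentration-response data.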

[8] = Cell Viability - LYMP2-012 (AID 982);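 note: cellular ATP by luciferase luminescence where a drop means cytotoxicity; cells exposed to compound for one day before reading; 0% = DMSO only and full loss = 92 µM tetraoctylammonium bromide; nearly all actives have a fitted effect of over 55% in size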
[9] = molecular target: Retinoic acid receptor RXR-alpha (Homo sapiens) (UniProt P19793); assay: qHTS assay for small molecule agonists of retinoid X receptor alpha signaling (AID 588544; calls by dose curve;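 note: 0% = DMSO basal wells and 100% = reference agonist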)
[10] = molecular target: Thyroid hormone receptor beta (Homo sapiens) (UniProt P10828); assay: qHTS assay for small molecule agonists of thyroid hormone receptor beta signaling (AID 588545; calls by dose curve)
Method in brief: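 Cells (2500/well) were seeded, incubated 4 hrs at 37 C, dosed with a compound series, incubated 18 hrs, loaded with CCF4 dye for 2 hrs at RT, then read for fluorescence. Data were scaled between DMSO (0%) and 10 nM T3 (100%).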

[11] = molecular target: Retinoic acid receptor RXR-alpha (Homo sapiens) (UniProt P19793); assay: qHTS assay for small molecule antagonists of retinoid X receptor alpha signaling (AID 588546; active = well fitted inhibition curve with a large enough effect in the signal ratio, with a control signal flat, not every such curve was filed as active; the % refers to the signal ratio;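 note: cells stimulated with 9-cis-retinoic acid as agonist; % is set by controls: 0 for no effect and ±100 for the full control effect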); conditions: HEK293T RXRa-UAS-bla, beta-lactamase ratio, antagonist mode
Method in brief: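 Beta-lactamase reporter inhibition, read as CCF4 fluorescence ratio (ex 405, em 460/530 nm) after 2 h at RT. HEK293T UAS-bla cells, 2500/well, were stimulated with 9-cis-RA at 500 or 100 nM final alongside test compound for 18 h at 37 C.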

[12] = molecular target: Thyroid hormone receptor beta (Homo sapiens) (UniProt P10828); assay: qHTS assay for small molecule antagonists of thyroid hormone receptor beta signaling (AID 588547; active = well fitted inhibition curve with a large enough effect in the signal ratio, with a control signal flat, not every such curve was filed as active; the % refers to the signal ratio;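 note: cells stimulated with 0.4 nM T3 agonist during compound exposure; % is set by controls: 0 for no effect and ±100 for the full control effect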); conditions: TR-UAS-bla HEK293, beta-lactamase ratio, antagonist mode, 18 h
Method in brief: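 TR-UAS-bla GripTite HEK293 cells in 2% charcoal/dextran FBS medium were preincubated 4 h at 37 C, given compound (0.59 nM to 92 uM) plus 0.4 nM T3 (final) for 18 h, then CCF4 for 2 h at RT; Hill fit gave IC50.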

[13] = qHTS assay for environmental chemicals that activate the Aryl hydrocarbon Receptor (AhR) signaling pathway (AID 651777); conditions: 1A2-DRE human hepatoma cells, luciferase, 24 h; activation: stronger effect = higher value; note: % of control where 0% means no effect; nearly all actives have a fitted effect of over 15% in size
Method in brief: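 Quantitative HTS in stably transfected human liver-derived cells whose luciferase gene sits downstream of the CYP1A2 promoter and dioxin response element. After 24 hr exposure at 37 C, One-Glo luminescence was measured.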

[14] = qHTS assay for small molecule agonists of the antioxidant response element (ARE) signaling pathway measured by Nrf2-dependant transcriptional activity (AID 720636; active = well fitted curve in the direction sought with a large enough effect in the repeat runs; an effect the other way counts as inactive or inconclusive; note: % of control where 0% means no effect)
Method in brief: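 Quantitative HTS format in HepG2 cells stably expressing an ARE-luciferase reporter; 16 hr compound treatment at 37 C, luciferase signal detected with ONE-Glo.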

[15] = qHTS assay for small molecule antagonists of the retinoid-related orphan receptor gamma (ROR-gamma) signaling pathway - cell viability counter screen (AID 720652; active = well fitted curve in the direction sought with a large enough effect in the repeat runs; an effect the other way counts as inactive or inconclusive;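 note: CHO reporter cells with doxycycline-induced ROR-gamma expression; compound exposure lasted 16 hr before ATP read; % is set by controls: 0 for no effect and ±100 for the full control effect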)
Method in brief: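 ATP-based viability readout in the ROR-gamma reporter CHO cells after 16 hr compound exposure under doxycycline induction.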

[16] = molecular target: Nuclear receptor subfamily 1 group I member 2 (Rattus norvegicus) (UniProt Q9R1A7); assay: qHTS assay for small molecule activators of the rat pregnane X receptor (rPXR) signaling pathway (AID 651751; call rule not given here; note: 0% is about no effect); conditions: rPXR reporter cells, luciferase (One-Glo), 24 h
[17] = qHTS assay for small molecule activators of the human pregnane X receptor (PXR) signaling pathway (AID 720659; call rule not given here; note: 0% is about no effect)
[18] = qHTS assay for small molecule disruptors of the mitochondrial membrane potential - 1 hr assay (AID 651754; calls by dose curve; note: % is set by controls: 0 for no effect and ±100 for the full control effect; nearly all actives have a fitted effect of over 35% in size)
Method in brief: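 In this qHTS format, a 1 hr compound treatment of HepG2 cells precedes Mito-MPS staining, and membrane potential is judged from aggregate (red) against monomer (green) fluorescence intensity.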

[19] = Cell Viability - Mesenchymal (AID 546);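 note: cells exposed to compound for 40 hours before reading; 0% = DMSO only and -100% = 100 µM tamoxifen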
Method in brief: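 In this qHTS cytotoxicity format, glomerulus-derived human mesenchymal kidney cells received compound for 40 hr, then luciferase-based ATP quantitation. Concentration-response data were fitted with the Hill equation.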

[20] = molecular target: Peroxisome proliferator-activated receptor delta (Homo sapiens) (UniProt Q03181); assay: qHTS assay for small molecule agonists of peroxisome proliferator-activated receptor delta signaling (AID 588534; calls by dose curve;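 note: 0% = DMSO basal wells and 100% = positive control agonist at 10 µM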)
Method in brief: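 EC50 and efficacy values derive from Hill fits of a concentration series in a beta-lactamase reporter cell assay. Exposure is 18 hrs at 37 C, with CCF4 fluorescence as the readout.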

Sequence of Nuclear receptor subfamily 1 group I member 2 (Rattus norvegicus) (Q9R1A7 whole entry, looked up): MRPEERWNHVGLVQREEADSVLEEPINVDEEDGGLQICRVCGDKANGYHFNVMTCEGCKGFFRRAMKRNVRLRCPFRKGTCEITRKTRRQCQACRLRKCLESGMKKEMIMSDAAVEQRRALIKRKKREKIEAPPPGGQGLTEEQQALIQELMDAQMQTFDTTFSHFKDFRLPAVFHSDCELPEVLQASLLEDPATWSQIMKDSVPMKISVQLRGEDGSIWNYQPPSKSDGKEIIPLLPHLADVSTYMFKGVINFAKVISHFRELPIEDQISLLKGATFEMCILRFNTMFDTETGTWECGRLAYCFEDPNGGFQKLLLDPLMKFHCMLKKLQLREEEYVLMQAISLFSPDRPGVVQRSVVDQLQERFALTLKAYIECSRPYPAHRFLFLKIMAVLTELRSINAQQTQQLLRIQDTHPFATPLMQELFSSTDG
Sequence of Peroxisome proliferator-activated receptor delta (Homo sapiens) (Q03181 whole entry, looked up): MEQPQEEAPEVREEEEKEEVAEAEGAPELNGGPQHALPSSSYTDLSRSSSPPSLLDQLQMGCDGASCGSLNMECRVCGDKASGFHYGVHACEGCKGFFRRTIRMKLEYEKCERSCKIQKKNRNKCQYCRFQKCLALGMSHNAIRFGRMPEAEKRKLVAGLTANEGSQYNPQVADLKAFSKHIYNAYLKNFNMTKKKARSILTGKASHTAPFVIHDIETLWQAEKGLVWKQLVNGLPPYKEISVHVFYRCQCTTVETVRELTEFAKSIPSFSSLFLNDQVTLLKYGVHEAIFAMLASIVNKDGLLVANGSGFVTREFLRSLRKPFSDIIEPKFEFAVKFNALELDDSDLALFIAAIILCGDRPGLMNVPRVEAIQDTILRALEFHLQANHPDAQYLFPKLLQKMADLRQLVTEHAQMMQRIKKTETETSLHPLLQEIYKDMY
Sequence of Thyroid hormone receptor beta (Homo sapiens) (P10828 whole entry, looked up): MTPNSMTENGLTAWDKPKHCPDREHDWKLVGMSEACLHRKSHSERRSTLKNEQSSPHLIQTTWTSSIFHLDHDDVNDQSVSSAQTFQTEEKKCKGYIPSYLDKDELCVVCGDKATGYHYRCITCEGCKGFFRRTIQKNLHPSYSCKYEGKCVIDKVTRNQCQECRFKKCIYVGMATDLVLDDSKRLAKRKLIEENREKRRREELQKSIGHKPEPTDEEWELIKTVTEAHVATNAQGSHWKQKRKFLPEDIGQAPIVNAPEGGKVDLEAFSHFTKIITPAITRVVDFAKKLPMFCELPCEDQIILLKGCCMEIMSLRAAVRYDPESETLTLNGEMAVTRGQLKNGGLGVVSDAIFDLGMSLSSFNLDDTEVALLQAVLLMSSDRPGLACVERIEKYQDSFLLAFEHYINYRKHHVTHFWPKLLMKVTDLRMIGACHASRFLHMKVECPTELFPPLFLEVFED
Sequence of Retinoic acid receptor RXR-alpha (Homo sapiens) (P19793 whole entry, looked up): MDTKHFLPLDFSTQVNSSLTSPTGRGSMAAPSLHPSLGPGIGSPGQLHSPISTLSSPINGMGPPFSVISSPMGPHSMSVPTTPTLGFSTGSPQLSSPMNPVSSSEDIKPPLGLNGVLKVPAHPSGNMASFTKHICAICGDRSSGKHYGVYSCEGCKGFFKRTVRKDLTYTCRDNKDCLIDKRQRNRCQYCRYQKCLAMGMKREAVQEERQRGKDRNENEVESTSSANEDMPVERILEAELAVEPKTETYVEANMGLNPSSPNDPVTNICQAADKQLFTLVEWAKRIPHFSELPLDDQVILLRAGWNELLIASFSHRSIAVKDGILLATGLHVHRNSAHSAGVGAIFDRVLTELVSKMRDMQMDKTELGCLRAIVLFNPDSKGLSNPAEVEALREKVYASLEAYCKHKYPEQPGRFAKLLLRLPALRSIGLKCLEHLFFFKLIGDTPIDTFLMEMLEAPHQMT

O=[N+]([O-])CCO
inactive: Potency [1] | Potency [2] | outcome [3] | Potency [4] | Potency [5] | Potency [6] | Potency [7] | Potency [8] | outcome [9] | Potency [10] | max response [11] -8.95% | activity change % (negative = inhibition) [12] 2.47% | activation [13] -2.02% | Potency [14] | Potency [15] | max response [16] 2.92% | outcome [17]

OCCBr
inactive: Potency [1] | Potency [2] | Potency [4] | Potency [5] | Potency [8] | outcome [9] | Potency [10] | Potency [18] | activation [13] -0.283% | Potency [14] | Potency [15] | max response [16] -0.978% | outcome [17]

Nc1ccc2ccccc2c1
inactive: Potency [2] | outcome [3] | Potency [19] | Potency [4] | Potency [5] | Potency [6] | Potency [7] | Potency [8] | Potency [10] | Potency [18] | Potency [14] | Potency [15] | outcome [17]

Cl/C=C/CCl
inactive: Potency [1] | Potency [2] | Potency [4] | Potency [5] | Potency [6] | Potency [7] | outcome [20] | outcome [9] | Potency [10] | activity change % (negative = inhibition) [12] -4.73% | Potency [18] | Potency [14] | Potency [15] | max response [16] -4.52% | outcome [17]

CCCCCCCCCCCCCl
inactive: Potency [1] | Potency [2] | outcome [3] | Potency [19] | Potency [5] | Potency [7] | Potency [8] | outcome [20] | outcome [9] | Potency [10] | max response [11] -4.83% | activity change % (negative = inhibition) [12] -6.1% | Potency [18] | Potency [14] | Potency [15] | max response [16] 3.36% | outcome [17]

ClCc1ccccn1
inactive: Potency [1] | Potency [2] | outcome [3] | Potency [5] | Potency [7] | outcome [20] | outcome [9] | Potency [10] | max response [11] -12.8% and -17% | activity change % (negative = inhibition) [12] -1.68% | Potency [18] | activation [13] -0.85% and 1.26% | Potency [14] | Potency [15] | max response [16] 2.99% and 8.15% | outcome [17]

Cl/C=C/Cl
inactive: Potency [1] | Potency [2] | Potency [19] | Potency [4] | Potency [5] | Potency [6] | Potency [7] | Potency [8] | outcome [20] | outcome [9] | Potency [10] | max response [11] 6.16% | activity change % (negative = inhibition) [12] -4.77% | Potency [14] | Potency [15] | max response [16] -3.34% | outcome [17]

c1ccc(P(c2ccccc2)c2ccccc2)cc1
inactive: Potency [2] | outcome [3] | Potency [19] | Potency [5] | Potency [8] | outcome [20] | Potency [10] | max response [11] 14.4% | activity change % (negative = inhibition) [12] 5.79% | activation [13] 0.491% | Potency [14] | Potency [15] | max response [16] 2.64%
